# High-throughput results: PubChem, several laboratories
# Mtb UGM inh: blocks M. tuberculosis UGM enzyme; P9WIQ1; purified UGM, fluorescence polarization probe displacement; inhibition, % at 10 µM; 320,000 tested, 0.06% active; AID 504406; in the data active = inhibition above about 10%, passing the limit was not always enough
# SSB-PriA inh: blocks PriA binding to SSB C-terminal tail. AlphaScreen SSBct-PriA binding, biotinylated peptide. inhibition, % at 33 µM. 430,000 tested, 0.6% active; in the data active = inhibition mostly above about 37%, no sharp cut-off; inactive = mostly below about 20%;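 note: plate controls were negative control peptide for no effect and reference peptide for full effect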
# FBA Mtb inh: Mtb fructose-bisphosphate aldolase inhibition. P9WQA3. purified M. tuberculosis FBA, fluorescence read-out. inhibition, % at 1 µM. 360,000 tested, 2.3% active; in the data active = inhibition above about 27%;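 note: 0% = vehicle and 100% = reference inhibitor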
# GDH-TPI counter: inhibits GDH-TPI coupling enzymes, artifact for Mtb FBA screen. GDH-TPI coupled enzyme counterscreen, NADH absorbance. AID 588335. inhibition, % at 4.8 µM. 360,000 tested, 1.2% active; in the data active = inhibition above about 30%;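 note: 0% = DMSO wells and 100% = wells lacking the enzyme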
# Mtb bLac sens: beta-lactam sensitization of Mtb H37Rv; M. tuberculosis H37Rv growth with meropenem, percent inhibition; inhibition, % at 25 µM; 330,000 tested, 0.27% active; AID 434955; call rule not given here;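 note: growth measured after seven days incubation then overnight dye step; 0% = bacteria only wells and 100% = bacteria with antibiotic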
# Rv3671c inh: inhibitors of M. tuberculosis serine protease Rv3671c; 320,000 tested, 0.048% active; P9WHR9; inhibition, % at 5.96 µM; in the data active = inhibition above about 38%;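 note: extracellular domain of Rv3671c used as enzyme; 0% = enzyme with DMSO and 100% = no enzyme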
# Target sequence (P9WHR9 whole entry, looked up, the tested form may be a part): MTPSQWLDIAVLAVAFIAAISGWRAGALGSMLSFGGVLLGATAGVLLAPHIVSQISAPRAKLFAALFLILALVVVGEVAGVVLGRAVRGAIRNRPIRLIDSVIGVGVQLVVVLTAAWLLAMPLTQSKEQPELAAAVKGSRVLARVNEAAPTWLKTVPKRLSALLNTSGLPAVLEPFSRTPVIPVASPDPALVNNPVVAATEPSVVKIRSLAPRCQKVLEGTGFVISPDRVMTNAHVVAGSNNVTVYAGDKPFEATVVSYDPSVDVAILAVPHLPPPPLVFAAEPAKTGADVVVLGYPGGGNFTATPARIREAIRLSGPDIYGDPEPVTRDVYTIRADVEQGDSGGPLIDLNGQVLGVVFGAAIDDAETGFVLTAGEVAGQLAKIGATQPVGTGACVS
# Numbers without * were called inactive; . = no result shown; + = active, no number. Rows were chosen to be rich in hits. Some 3.2% of all compounds tested hit in one or more screens of this group.
SMILES,Mtb UGM inh,SSB-PriA inh,FBA Mtb inh,GDH-TPI counter,Mtb bLac sens,Rv3671c inh
COc1ccc2c(c1)/C(=C/c1cnc[nH]1)C(=O)N2,-1,-1,-3,29,6,-5
Nc1ccc(N2CCCCC2)cc1N1CCCCC1,-2,63*,0,-3,91,-9
CCCN1C(=O)C(C)(C)COc2ccc(NS(=O)(=O)CCc3ccccc3)cc21,.,13,.,.,.,.
COc1ccc(Cl)cc1C(=O)NCCOc1ccccc1,.,-35,.,.,.,.
Cc1cc(C(=O)Nc2ccc(-c3nc4ccccc4s3)cc2)nn1C,.,2,.,.,.,.
COCCCNC(=S)N(CCCO)Cc1cc2cc3c(cc2[nH]c1=O)OCO3,0,8,22,32*,1,1
CCOC(=O)c1c(NC(=O)c2cc(OC)c(OC)c(OC)c2)sc(C)c1-c1ccc(F)cc1,.,-9,.,.,.,.
CC(=O)Nc1ccc(C=NNC(=O)c2ccc(NS(=O)(=O)c3cccs3)cc2)cc1,-1,-6,2,59*,0,-7
Cc1cc(=O)oc2c3c(cc(OCC(=O)NCC(=O)N[C@H](C(=O)O)C(C)C)c12)OC(C)(C)CC3,1,-1,+,2,-3,-4
N#Cc1nc(COc2ccc(Cl)cc2Cl)oc1N1CCOCC1,-1,56*,7,17,-10,-9
COc1ccc(-c2cc3nc(C)cc(N4CCN(C(=O)c5ccoc5)CC4)n3n2)cc1,.,.,6,6,.,.
COc1ccc(C2/C(=C(/O)c3ccc(C)cc3)C(=O)C(=O)N2C)cc1 (stereo not given),4,.,-1,32*,3,1
CSc1ccc(/C=C(\NC(=O)c2ccco2)C(=O)N2CCCCC2)cc1,0,-8,-3,37*,1,.
O=C(Cn1c(=O)n(Cc2cccs2)c(=O)c2ncccc21)OCc1ccccc1,.,1,.,.,.,.
CC(=O)c1cccc(NC(=O)/C(=C\c2ccco2)NC(=O)c2cccs2)c1,2,-6,-11,32*,-1,4
O=C(NN=Cc1ccc(Sc2ccccn2)o1)c1cccc(F)c1,.,-12,.,.,.,.
CC(=O)Nc1cccc(C(=O)NN=Cc2cccc(C)n2)c1,.,6,.,.,.,.
COc1ccccc1NS(=O)(=O)c1cc([N+](=O)[O-])ccc1NN=Cc1sc(N2CCOCC2)nc1-c1ccccc1,.,3,.,.,.,.
COc1ccc(OC)c2c(C)cc(N3CCCN(C)CC3)nc12,-2,44*,31*,-1,-2,3
O=C(Nc1cccc2ncccc12)c1ccc(Cl)cc1,0,48*,0,0,5,-6
Oc1ccc(/C=N\Nc2cc(N3CCOCC3)nc(N3CCOCC3)n2)c(O)c1,1,.,0,65*,-5,-15
O=C(c1cccc(F)c1)N(CCCn1ccnc1)c1nc2ccc(Cl)cc2s1,.,52*,.,.,.,.
O=C(CSc1nccn(-c2ccc3c(c2)OCCO3)c1=O)NC1CCCCC1,.,7,.,.,.,.
O=C(CSc1ncc(-c2cccc(Cl)c2)o1)NCc1ccc2c(c1)OCO2,.,-16,.,.,.,.
CCOc1cc(/C=N\Nc2ncc(F)c(N3CCOCC3)n2)ccc1Oc1nc(Cl)ncc1F,-2,.,-3,33*,81,6
SMILES,Mtb UGM inh,SSB-PriA inh,FBA Mtb inh,GDH-TPI counter,Mtb bLac sens,Rv3671c inh
CN(C)C=C1C(=O)c2ccccc2C1=O,2,-6,3,9,-1,-9
O=c1c2ccccc2nc(/C=C/c2cccnc2)n1CCc1ccccc1,0,10,0,37*,0,-1
COc1cccc(/C=N/NC(=O)c2cc3c(OC)ccc(OC)c3[nH]2)c1O,4,.,2,31,7,29
CN(C)c1ccc(NC2=C(Cl)C(=O)c3ccccc3C2=O)cc1,-2,64*,-2,3,12,-107
Oc1ccc(Cc2ccc(O)c3ncccc23)c2cccnc12,.,72*,.,.,.,.
O=C(NNc1c2ccccc2nc2ccccc12)c1ccc(O)cc1O,0,69,5,0,62,24
Cc1nc(CS(=O)(=O)c2ccccc2)cc(Sc2ccccc2Cl)n1,-1,-14,2,-1,-3,1
COCCN1CCn2c(nc3cc(NC(=O)NC4CCCCC4)ccc32)C1,-2,9,94*,4,4,6
